# Results as given in the supplement of paper PMC6411743.
# ± gives the standard deviation of the averaged measurements. About 6,200 targets were measured; listed, in parts, are those with the largest changes and a random draw of the rest.
# Columns and labels:
# Experiment in all cases: NP40-soluble protein abundance relative to vehicle (solubility fold change) (ratio); higher = more soluble protein in presence of AMP-PNP
# UniProt Q58A45|Q58A45-3 = molecular target: T1, UniProt Q58A45|Q58A45-3
# T1 sequence (whole entry): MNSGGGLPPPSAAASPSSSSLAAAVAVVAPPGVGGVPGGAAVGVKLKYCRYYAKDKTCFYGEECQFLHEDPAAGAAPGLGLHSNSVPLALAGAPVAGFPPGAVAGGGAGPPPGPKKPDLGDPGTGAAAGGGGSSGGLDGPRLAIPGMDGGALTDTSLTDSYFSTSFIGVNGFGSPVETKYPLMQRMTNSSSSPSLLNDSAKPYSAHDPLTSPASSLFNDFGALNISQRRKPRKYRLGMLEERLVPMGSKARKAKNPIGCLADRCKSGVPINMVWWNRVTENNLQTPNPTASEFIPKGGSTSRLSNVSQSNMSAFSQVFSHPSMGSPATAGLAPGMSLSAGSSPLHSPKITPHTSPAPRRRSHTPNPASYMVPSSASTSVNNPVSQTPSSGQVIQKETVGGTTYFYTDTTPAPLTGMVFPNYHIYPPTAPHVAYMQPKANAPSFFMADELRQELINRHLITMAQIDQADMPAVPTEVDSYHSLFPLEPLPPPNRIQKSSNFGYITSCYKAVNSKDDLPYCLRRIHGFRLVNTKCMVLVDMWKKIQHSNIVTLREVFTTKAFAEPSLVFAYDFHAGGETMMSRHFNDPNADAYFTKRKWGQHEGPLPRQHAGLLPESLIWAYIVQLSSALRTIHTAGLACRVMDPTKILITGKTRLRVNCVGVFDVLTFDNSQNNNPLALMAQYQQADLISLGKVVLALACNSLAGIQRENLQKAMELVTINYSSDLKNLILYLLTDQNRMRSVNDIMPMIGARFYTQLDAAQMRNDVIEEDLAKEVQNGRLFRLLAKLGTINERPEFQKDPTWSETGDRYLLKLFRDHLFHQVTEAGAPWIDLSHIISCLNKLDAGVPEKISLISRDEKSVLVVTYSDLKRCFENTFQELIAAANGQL
# Procedure, shortened: (§1)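 Crude Jurkat lysate, prepared by Dounce homogenisation, was exposed to eight concentrations from 0.1 to 10 mM for 10 min at room temperature and then 3 min at 37 °C. Solubilisation used 0.8% NP40 with benzonase for 60 min at 4 °C, followed by ultracentrifugation and TMT labelling of the supernatant for LC-MS/MS. After vsn normalisation of intensities, each value is the fold change against the detergent-processed vehicle within each replicate, across three independent experiments.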
# UniProt Q5SGD2|Q5SGD2-3 = molecular target: T2, UniProt Q5SGD2|Q5SGD2-3
# T2 sequence (whole entry): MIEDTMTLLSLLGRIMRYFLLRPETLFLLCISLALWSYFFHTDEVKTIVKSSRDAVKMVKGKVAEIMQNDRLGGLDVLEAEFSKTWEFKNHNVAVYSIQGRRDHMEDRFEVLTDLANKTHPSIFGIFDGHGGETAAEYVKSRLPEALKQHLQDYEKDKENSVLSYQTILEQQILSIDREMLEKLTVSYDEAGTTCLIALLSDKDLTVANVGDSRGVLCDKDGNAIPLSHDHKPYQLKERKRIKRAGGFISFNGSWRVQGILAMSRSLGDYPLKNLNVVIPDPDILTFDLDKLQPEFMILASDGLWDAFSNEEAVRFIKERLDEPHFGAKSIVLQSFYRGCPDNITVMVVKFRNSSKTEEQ
# Procedure, shortened: as §1
# [1] = molecular target: T3, UniProt Q6PJT7-2|Q6PJT7-3|Q6PJT7-5|Q6PJT7-9|Q6PJT7
# T3 sequence (whole entry): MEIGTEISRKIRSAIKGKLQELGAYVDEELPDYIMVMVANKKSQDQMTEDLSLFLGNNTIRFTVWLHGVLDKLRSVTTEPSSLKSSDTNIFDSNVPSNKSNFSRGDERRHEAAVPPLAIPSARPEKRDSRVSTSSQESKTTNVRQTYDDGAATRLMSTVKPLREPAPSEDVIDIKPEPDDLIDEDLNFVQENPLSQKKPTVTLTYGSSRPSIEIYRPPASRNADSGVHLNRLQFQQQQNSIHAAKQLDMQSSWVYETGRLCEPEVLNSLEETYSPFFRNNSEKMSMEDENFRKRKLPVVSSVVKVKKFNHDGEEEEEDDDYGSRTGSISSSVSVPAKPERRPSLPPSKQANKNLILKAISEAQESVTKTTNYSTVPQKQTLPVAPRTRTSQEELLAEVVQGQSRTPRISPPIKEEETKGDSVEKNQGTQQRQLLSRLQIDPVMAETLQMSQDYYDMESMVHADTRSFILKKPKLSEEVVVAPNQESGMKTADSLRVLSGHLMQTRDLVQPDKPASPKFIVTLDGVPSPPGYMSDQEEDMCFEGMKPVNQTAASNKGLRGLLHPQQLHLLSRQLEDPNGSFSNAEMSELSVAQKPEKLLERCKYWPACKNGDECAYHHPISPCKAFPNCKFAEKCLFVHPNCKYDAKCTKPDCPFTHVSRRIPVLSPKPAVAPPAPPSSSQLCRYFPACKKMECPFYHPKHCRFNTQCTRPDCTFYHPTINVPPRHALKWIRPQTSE
# Procedure, shortened: as §1
# UniProt Q8N0Z3 = molecular target: T4, UniProt Q8N0Z3
# T4 sequence (whole entry): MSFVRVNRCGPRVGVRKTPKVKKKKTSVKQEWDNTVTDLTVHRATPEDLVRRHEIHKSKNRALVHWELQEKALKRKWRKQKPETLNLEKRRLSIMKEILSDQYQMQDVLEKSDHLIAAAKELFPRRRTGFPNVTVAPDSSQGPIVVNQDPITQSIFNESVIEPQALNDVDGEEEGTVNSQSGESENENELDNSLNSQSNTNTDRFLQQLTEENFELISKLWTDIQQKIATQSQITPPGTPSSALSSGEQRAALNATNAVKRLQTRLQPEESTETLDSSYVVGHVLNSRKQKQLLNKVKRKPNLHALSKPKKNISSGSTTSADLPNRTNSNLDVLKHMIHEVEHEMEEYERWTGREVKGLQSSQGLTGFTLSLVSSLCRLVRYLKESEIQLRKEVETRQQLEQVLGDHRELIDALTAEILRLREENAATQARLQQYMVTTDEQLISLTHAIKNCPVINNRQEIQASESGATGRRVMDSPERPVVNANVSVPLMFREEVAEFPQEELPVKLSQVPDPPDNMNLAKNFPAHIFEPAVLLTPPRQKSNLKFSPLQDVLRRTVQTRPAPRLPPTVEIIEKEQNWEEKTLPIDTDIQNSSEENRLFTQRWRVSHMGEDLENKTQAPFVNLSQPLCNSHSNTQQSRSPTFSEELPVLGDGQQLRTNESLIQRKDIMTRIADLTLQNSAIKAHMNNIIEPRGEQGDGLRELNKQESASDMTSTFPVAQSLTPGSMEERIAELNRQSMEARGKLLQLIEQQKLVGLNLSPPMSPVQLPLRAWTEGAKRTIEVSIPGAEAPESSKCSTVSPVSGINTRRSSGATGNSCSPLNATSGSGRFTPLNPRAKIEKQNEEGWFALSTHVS
# Procedure, shortened: as §1
# [2] = molecular target: T5, UniProt Q92581-2|Q92581-3|Q92581
# T5 sequence (whole entry): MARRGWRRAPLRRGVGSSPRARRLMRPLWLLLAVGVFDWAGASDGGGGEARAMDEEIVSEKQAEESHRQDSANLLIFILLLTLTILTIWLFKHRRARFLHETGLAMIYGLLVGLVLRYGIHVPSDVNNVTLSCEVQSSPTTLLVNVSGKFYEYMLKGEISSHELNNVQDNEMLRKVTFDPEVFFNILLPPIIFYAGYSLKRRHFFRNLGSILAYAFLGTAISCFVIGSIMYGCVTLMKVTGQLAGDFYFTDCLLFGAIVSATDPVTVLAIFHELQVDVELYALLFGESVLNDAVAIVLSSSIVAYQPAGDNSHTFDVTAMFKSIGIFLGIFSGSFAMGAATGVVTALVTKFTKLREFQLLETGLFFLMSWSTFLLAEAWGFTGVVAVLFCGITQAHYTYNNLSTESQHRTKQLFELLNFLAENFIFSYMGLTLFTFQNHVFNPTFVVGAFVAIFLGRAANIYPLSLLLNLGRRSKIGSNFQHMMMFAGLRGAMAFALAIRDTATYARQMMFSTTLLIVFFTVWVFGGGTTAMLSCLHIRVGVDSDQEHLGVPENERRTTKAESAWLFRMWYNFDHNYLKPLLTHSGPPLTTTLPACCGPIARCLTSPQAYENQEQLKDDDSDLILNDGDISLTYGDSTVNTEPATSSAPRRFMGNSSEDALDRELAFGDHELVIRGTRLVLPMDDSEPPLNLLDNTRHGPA
# Procedure, shortened: as §1
smiles,measurement,setting,value
Nc1ncnc2c1ncn2[C@@H]1O[C@H](COP(=O)(O)OP(=O)(O)NP(=O)(O)O)[C@@H](O)[C@H]1O [adenylyl imidodiphosphate],NP40-soluble protein abundance,UniProt Q58A45|Q58A45-3; concentration: 1mM,1.032 ± 0.0089
same,NP40-soluble protein abundance,UniProt Q58A45|Q58A45-3; concentration: 2mM,1.02 ± 0.024
same,NP40-soluble protein abundance,UniProt Q58A45|Q58A45-3; concentration: 4mM,1.02 ± 0.03
same,NP40-soluble protein abundance,UniProt Q58A45|Q58A45-3; concentration: 6mM,0.999 ± 0.026
same,NP40-soluble protein abundance,UniProt Q58A45|Q58A45-3; concentration: 8mM,1.03 ± 0.022
same,NP40-soluble protein abundance,UniProt Q58A45|Q58A45-3; concentration: 10mM,1.01 ± 0.022
same,NP40-soluble protein abundance,UniProt Q5SGD2|Q5SGD2-3; concentration: 1mM,1.02 ± 0.029
same,NP40-soluble protein abundance,UniProt Q5SGD2|Q5SGD2-3; concentration: 2mM,1.03 ± 0.049
same,NP40-soluble protein abundance,UniProt Q5SGD2|Q5SGD2-3; concentration: 4mM,1 ± 0.019
same,NP40-soluble protein abundance,UniProt Q5SGD2|Q5SGD2-3; concentration: 6mM,1 ± 0.016
same,NP40-soluble protein abundance,UniProt Q5SGD2|Q5SGD2-3; concentration: 8mM,1.02 ± 0.06
same,NP40-soluble protein abundance,UniProt Q5SGD2|Q5SGD2-3; concentration: 10mM,1.006 ± 0.0075
same,NP40-soluble protein abundance,[1]; concentration: 1mM,1.04 ± 0.018
same,NP40-soluble protein abundance,[1]; concentration: 2mM,1.17 ± 0.082
same,NP40-soluble protein abundance,[1]; concentration: 4mM,1.2 ± 0.061
same,NP40-soluble protein abundance,[1]; concentration: 6mM,1.28 ± 0.14
same,NP40-soluble protein abundance,[1]; concentration: 8mM,1.29 ± 0.15
same,NP40-soluble protein abundance,[1]; concentration: 10mM,1.33 ± 0.13
same,NP40-soluble protein abundance,UniProt Q8N0Z3; concentration: 1mM,0.943 ± 0.051
same,NP40-soluble protein abundance,UniProt Q8N0Z3; concentration: 2mM,0.976 ± 0.024
same,NP40-soluble protein abundance,UniProt Q8N0Z3; concentration: 4mM,0.959 ± 0.03
same,NP40-soluble protein abundance,UniProt Q8N0Z3; concentration: 6mM,0.955 ± 0.027
same,NP40-soluble protein abundance,UniProt Q8N0Z3; concentration: 8mM,0.957 ± 0.026
same,NP40-soluble protein abundance,UniProt Q8N0Z3; concentration: 10mM,0.964 ± 0.02
same,NP40-soluble protein abundance,[2]; concentration: 1mM,0.999 ± 0.012
same,NP40-soluble protein abundance,[2]; concentration: 2mM,0.9876 ± 0.0034
same,NP40-soluble protein abundance,[2]; concentration: 4mM,0.957 ± 0.028
same,NP40-soluble protein abundance,[2]; concentration: 6mM,0.9812 ± 0.0025
same,NP40-soluble protein abundance,[2]; concentration: 8mM,0.979 ± 0.025
same,NP40-soluble protein abundance,[2]; concentration: 10mM,0.96 ± 0.026
